Screens: PubChem BioAssay, National Center for Advancing Translational Sciences (NCATS)
Giardia killer = Small Molecules that selectively kill Giardia lamblia: qHTS | Giardia lamblia trophozoite viability | 0.15% of 340,000 active | activity change, % at 7.66 µM, hits read low; in the data active = activity change below about -80%; inconclusive = between about -30% and that limit;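 note: parasites exposed to compound for two days anaerobically before the ATP read; % is set by controls: 0 for no effect and ±100 for the full control effect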
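Giardia lamblia trophozoites (100 cells/well) were incubated with compounds for 48 h at 37 deg C under anaerobic conditions. Viability was read as ATP content by one-step luminescence after 15-30 min at room temperature.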
SW480 rerep = A quantitative high throughput screen for small molecules that induce DNA re-replication in SW480 colon adenocarcinoma cells; SW480 DNA re-replication, Hoechst DNA content imaging, 48 h; AID 624297, 2012; 1.8% of 340,000 active; Potency, µM (titrated, usually from 46.1 µM), without a hit: at the highest dose re-replication activation, hits mostly activators; note: potency is the fitted concentration of half-maximal effect; % of control where 0% means no effect; nearly all actives have a fitted effect of over 55% in size
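First, 250 cells per well were seeded. Next, compound or vehicle (23 nL) was pinned in, plates sat 48 hr at 37 C. Finally Hoechst was added for 40 min before fluorescence scanning.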
Vif-A3G inh = qHTS for Inhibitors of Vif-A3G Interactions: qHTS. AID 602310, 2012. 0.076% of 410,000 active. DNA dC->dU-editing enzyme APOBEC-3G (Homo sapiens), Q9HC16. Potency, µM (series often up to 46.1 µM), inactives show at the top dose activity, negative = active, hits mostly inhibitors. HeLa A3G-eYFP + Vif (tagged APOBEC3G with the HIV-1 protein that degrades it), YFP fluorescence, overnight; note: potency is the fitted concentration of half-maximal effect; % is set by controls: 0 for no effect and ±100 for the full control effect; nearly all actives have a fitted effect of over 60% in size
Target sequence (Q9HC16 whole entry, looked up): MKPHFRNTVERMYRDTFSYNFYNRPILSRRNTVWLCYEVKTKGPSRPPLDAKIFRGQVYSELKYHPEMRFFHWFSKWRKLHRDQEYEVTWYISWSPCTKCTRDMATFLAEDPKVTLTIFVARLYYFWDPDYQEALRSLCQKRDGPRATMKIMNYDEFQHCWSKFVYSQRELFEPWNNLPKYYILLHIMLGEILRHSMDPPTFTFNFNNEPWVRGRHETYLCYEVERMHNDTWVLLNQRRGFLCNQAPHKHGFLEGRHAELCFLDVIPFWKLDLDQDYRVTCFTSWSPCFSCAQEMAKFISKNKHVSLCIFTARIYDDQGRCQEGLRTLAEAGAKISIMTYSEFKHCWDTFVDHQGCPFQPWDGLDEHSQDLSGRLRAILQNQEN
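HeLa cells stably expressing Vif and C-terminally eYFP-tagged A3G, seeded overnight at 37 deg C, then exposed to compound by pintool overnight at 37 deg C. Rise in yellow fluorescence (Ex 488/Em 500-530, Acumen) marks blocked Vif-driven A3G degradation.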
Vif-A3F inh = qHTS for Inhibitors of Vif-A3F Interactions: qHTS | HeLa A3F-eYFP + Vif (tagged APOBEC3F with the HIV-1 protein that degrades it), YFP fluorescence increase | Potency, µM (highest dose often 46.1 µM), without a hit: top-dose activity, negative = active | 0.2% of 390,000 active | AID 602313, 2012; note: potency is the fitted concentration of half-maximal effect; % of control where 0% means no effect; nearly all actives have a fitted effect of over 65% in size
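HeLa cells stably expressing Vif plus C-terminally eYFP-tagged A3F were seeded, incubated overnight at 37 deg C, dosed with compound, incubated overnight again at 37 deg C. Yellow fluorescence (Ex 488/Em 500-530) reported blocked Vif-mediated A3F-eYFP degradation.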
MCF10A rerep = A quantitative high throughput screen for small molecules that induce DNA re-replication in MCF 10a normal breast cells | 2.9% of 350,000 active | MCF 10A DNA re-replication, Hoechst nuclear intensity, 48 h | Potency, µM (top dose mostly 46.1 µM), for the others: top-dose activity, positive = re-replication, actives largely listed as activators; note: potency is the fitted concentration of half-maximal effect; % of control where 0% means no effect; nearly all actives have a fitted effect of over 50% in size
IL-1B inflam inh = qHTS for Inhibitors of Inflammasome Signaling: IL-1-beta AlphaLISA Primary Screen. THP-1 LPS/ATP IL-1B secretion, AlphaLISA, 16 h; hits give low values. activity change, % at 57.5 µM. 4.7% of 360,000 active. AID 743279, 2014; in the data active = activity change below about -50%; inconclusive = mostly about -30% to -49%; note: % is set by controls: 0 for no effect and ±100 for the full control effect
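THP-1 cells pretreated 1 hr with compounds (up to 57.5 uM final), then stimulated with LPS (250 ng/mL final) plus ATP (1.25 mM final); secreted IL-1B measured by AlphaLISA after 16 hr, decreased signal indicating inhibition.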
Starred values were filed as active, the others as inactive; ? = inconclusive; · = no result shown; [ ] = another dose, or the depositor's remark. In the library only some 6.9% were active in any assay of this set; here they are far more common. Unless noted, calls come from the whole dose curve; as a rule, active = well fitted curve in the direction sought with a large enough effect; inconclusive = small, poorly fitted or top-dose-only effect, or another doubt; inactive = no such curve, though single readings can be large; an effect the other way counts as inactive or inconclusive.

SMILES	Giardia killer	SW480 rerep	Vif-A3G inh	Vif-A3F inh	MCF10A rerep	IL-1B inflam inh
COc1ccccc1C1CC(=O)Nc2cc(C)c(C)cc21 (stereo not given)	-1.4	20.6µM*	?	0.7%	15.4%	40.3
O=C(/C=C/c1ccccc1)NNC(=O)c1cccc(Cl)c1	-4.4	-1.6%	1.9%	-0.7%	-2.8%	-4.2
COc1cc(Br)c(C2CC(=O)Nc3cc(OC)c(OC)c(OC)c32)cc1OC (stereo not given)	·	·	2.5%	3.5%	·	·
COc1ccc(C2c3ccc4ccccc4c3Oc3ncn(CCO)c(=N)c32)cc1OC (stereo not given)	9.7	?	-1.7%	-4.5%	-1.3%	?
CCC(O)(CC)C(=O)NN(C(=O)CCl)c1ccccc1	14.7	?	-0.2%	-1.4%	15.3%	-81.6*
Cc1c2ccccc2c(C)c2c1ccc1ccccc12	12.2	1.84µM*	0.5%	0.1%	?	-10.3
OCCN(CCO)CC(O)CN1c2ccccc2Sc2ccccc21 (stereo not given)	-7.3	-6.8%	-0.7%	-3.5%	0.6%	-18.7
Cc1ccccc1Cn1ccc(NC(=O)c2nn(C)cc2[N+](=O)[O-])n1	-6.2	10.3µM*	-22.7%	?	6.51µM*	·
CN1C(=O)C[C@@H](C(=O)N[C@@H](Cc2cnc[nH]2)C(=O)N2CCC[C@H]2C(N)=O)NC1=O	·	-0.7%	·	·	4.2%	·
COC(=O)Cn1c(C2CC(=O)N(c3c(C)cccc3C)C2)nc2ccccc21 (stereo not given)	·	·	-4.4%	-1.2%	·	·
CCc1ccc(NC(=O)CC2C(=O)N(c3cccc(OC)c3)C(=O)N2Cc2ccco2)cc1 (stereo not given)	·	·	-0.5%	-2.4%	·	·
Cc1cc(C)cc(NC(=O)N2CCc3ccccc3C2)c1	-17.9	-3.3%	-4.0%	-8.2%	7.5%	?
CCN(Cc1ccccc1)S(=O)(=O)c1ccc(C(=O)N(CCCN(C)C)c2nc3ccc(F)cc3s2)cc1	-10.2	15.6%	?	1.5%	6.0%	-101.3*
COc1cc(-c2noc(C)c2C#CCCN2C(=O)c3ccccc3C2=O)cc(OC)c1OC	·	·	-5.6%	·	·	·
CCc1cccc(CC)c1NC(=O)Cn1nnc2sc3c(c2c1=O)CCCC3	·	·	-2.4%	-8.4%	·	·
N=c1sccn1CC(=O)Nc1ccccc1Cc1ccccc1	-17.4	-1.1%	2.9%	-2.4%	10.4%	-51.1*
COc1cc2c(cc1OC)C(c1cc(C)ccc1C)CC(=O)N2 (stereo not given)	1.2	-0.1%	-0.1%	-0.4%	0.651µM*	59.7
CCN(CC)CC(O)COc1ccccc1C(=O)CCc1ccccc1 (stereo not given)	3.1	-1.4%	0.3%	-1.4%	?	-13.2
COc1cccc(C2=Nn3c(nnc3-c3ccccc3O)SC2)c1	-11.6	7.0%	-3.9%	-8.3%	16.1%	22.9
Cc1ccc(CNC(=O)C2CCC(CNS(=O)(=O)c3ccc4c(c3)CCCC(=O)N4)CC2)cc1 (stereo not given)	·	·	-0.3%	3.7%	·	·
CCN(CC)CCn1c(=N)n(CCOc2ccccc2)c2ccccc21	-3.1	11.2µM*	-3.7%	-5.4%	24.3%	-71.5*
OCCCCNCc1cc(Br)ccc1OCc1ccccc1F	27.3	-8.1%	0.3%	7.4%	-3.8%	-70.3*
Cn1c(O)c(/C=N/NC(=O)c2cc3ccccc3cc2O)c2ccccc21	-9.2	?	?	?	20.6µM*	83.2
COc1ccc(OC)c(Nc2nc(NCCO)c3ccccc3n2)c1	6.4	-0.6%	8.7%	-68.7%	?	-89.4*
COC(=O)c1ccc(Nc2ccc3nonc3c2[N+](=O)[O-])cc1	-92.6*	?	-0.6%	2.1%	?	-13.4
SMILES	Giardia killer	SW480 rerep	Vif-A3G inh	Vif-A3F inh	MCF10A rerep	IL-1B inflam inh
COc1ccc2cc(C(=O)C3CCCN(Cc4cnc(N5CCOCC5)s4)C3)ccc2c1 (stereo not given)	-14.8	0.0%	-2.5%	-0.1%	?	?
COc1cc(CNCCCN2CCOCC2)c(Br)cc1OCC(=O)Nc1ccccc1C	-1.7	?	-1.1%	1.7%	14.6µM*	-54.6*
O=c1c2cn[nH]c2nc(SCc2cc(=O)n3cc(Br)ccc3n2)n1-c1ccc(Br)cc1	5.4	?	-2.1%	5.4%	-6.2%	-51.0*
CCOC(=O)C(C)Sc1nc(=O)n2cccc(C)c2n1 (stereo not given)	9.0	-9.7%	0.8%	1.7%	-6.3%	-4.4
CCOc1ccccc1NC(=O)CSc1nc2nc(-c3cccs3)cc(C(F)(F)F)c2c(=O)[nH]1	-6.6	-4.4%	-10.7%	-1.2%	16.4µM*	15.1
N#C/C(=C\c1ccccn1)c1ccccn1	2.8	14.6µM*	?	6.6%	20.6µM*	-94.2*
COCCNC(=O)c1cccc(Nc2nc(-c3ccccc3)c3cc(Cl)ccc3n2)c1	0.2	?	3.9%	7.4%	2.59µM*	-51.8*
O=C(Nc1ccc(Cl)c(S(=O)(=O)Nc2ccccc2Cl)c1)c1cccs1	4.2	6.3%	-13.0%	-5.3%	?	-93.1*
O=C(/C=C/c1ccccc1)c1ccccn1	-21.9	?	-9.8%	-19.9%	18.4µM*	-12.5
O=C(COc1ccc2c(-c3ccccc3)cc(=O)oc2c1)NCc1ccccn1	7.9	-13.4%	0.1%	5.1%	3.5%	-6.9
NC1=C(Cl)C(=O)c2ccccc2C1=O	-25.5	16.4µM*	-5.6%	6.4%	?	-12.9
COc1ccc(-c2nc(C#N)c(N3CCC(C(N)=O)CC3)o2)cc1	-0.5	0.2%	-3.4%	6.8%	1.0%	-0.6
CCOc1ccc(C(=O)Nc2cc(-c3nc4ccccc4[nH]3)ccc2C)cc1[N+](=O)[O-]	-8.6	14.7%	-7.9%	6.0%	27.5%	-50.4*
CCOC(=O)c1ccccc1NS(=O)(=O)c1ccc(OCC)cc1	10.3	11.6µM*	-25.9%	-11.4%	13µM*	8.1
C[C@H](O)C#Cc1cnc2c(c1)C(=O)N([C@H](C)CO)C[C@@H](C)[C@@H](CN(C)Cc1ccc(-c3ccccc3)cc1)O2	·	·	-26.9%	-14.6%	·	-107.9*
CC(C)Cn1c(N)c(C(=O)NCCN2CCOCC2)c2nc3ccccc3nc21	1.9	-0.2%	2.0%	-14.1%	-4.9%	-61.4*
COc1ccc2c(c1)N(C[C@@H](C)CN(C)C)c1ccccc1S2	·	-4.8%[20.6 µM]	·	·	2.6%[20.6 µM]	·
O=C(Cn1nc(-c2nn(CC(=O)c3ccccc3)c3[n+]2CCCCC3)[n+]2c1CCCCC2)c1ccccc1	-5.6	-32.6%	-0.5%	-5.1%	7.0%	-8.8
